# Measured values from PubChem BioAssay.
# Where “and” joins values, the source holds several entries; their conditions need not be identical. Identical values can stand only once. Results filed as inconclusive are left out. Calls of active or inactive are those of the source. Unless noted, no rule for the calls is given here.
# Key:
# [1] = compounds altering circadian rhythm period length – cell-based, LOPAC library, luminescence reporter (AID 2774); conditions: circadian reporter cells, at 7 µM, actives lie on both sides;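 also: values are relative to mean of DMSO wells on each plate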
# [2] = test system: Hepatitis C virus NS3 helicase; experiment: blockers of NS3h binding to ssDNA – biochemical, fluorescence polarization, LOPAC1280 library, primary screen (AID 687035; in the data active = inhibition above about 37%); conditions: Purified HCV NS3 helicase, Cy5-dT15 ssDNA binding fluorescence polarization; stronger effect = higher value; concentration not given here
# [3] = compounds altering Cy5-DNA-NS3h complex signal – biochemical, LOPAC1280, artefact control for HCV NS3 helicase inhibitor project (AID 687037); conditions: Cy5-DNA-NS3h complex fluorescence interference counterscreen
# [4] = test system: Aerobactin synthetase IucA (Klebsiella pneumoniae, hypervirulent); experiment: biochemical IucA inhibition screen of LOPAC library by absorbance (AID 1346212); conditions: IucA enzyme assay, absorbance (OD) readout; stronger effect = lower value;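 tested at 8 µM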;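 also: 100% = no compound wells and 0% = no enzyme wells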
# [5] = viability loss with induced miR-34 in A549 – imaging, A549 dox-inducible miR-34, nuclei and caspase counts, primary screen (AID 1347080;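 active = compounds whose cell count with miR-34 switched on is under 0.7 times the count with it off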); conditions: A549 miR-34 inducible, Hoechst nuclei count, 48 h
# [6] = blockers of cellular phospholipid synthesis – cell-based, LOPAC library, screen 4, primary screen (AID 1347384); conditions: animal cells, phospholipid biosynthesis inhibition screen; at 10 µM
# [7] = MELAS cybrid and Rieske KO viability enhancers – cell-based, MELAS cybrids, Rieske KO mouse fibroblasts, CellTiter-Glo, primary screen (AID 1508586;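 active = mean z-score across replicates of 1.96 or higher in either the MELAS or the Rieske mutant cell line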;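 also: z relative to plate mean and SD of compound and empty wells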); conditions: low glucose
# [8] = galactose survival enhancers in mitochondrial complex I cybrids – cell-based, galactose medium, ATP luminescence, primary screen (AID 1645843;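 active = z-score of at least 1.8 in each of two replicates, scored against plate mean and spread of sample wells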;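 also: positive z means more ATP and so rescue of galactose-driven cybrid death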); conditions: complex I mutant cybrid cells, 72 h, stronger effect = higher value
# [9] = viability loss in pontine glioma line – cell-based, SU-DIPG-XVII, MIPE5.0, CellTiter-Glo, qHTS, dose response (AID 1347060; cut-off not given, nearly all actives have AC50 up to about 26 µM;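 also: cells exposed to compound for 48 hours before viability readout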); conditions: CellTiter-Glo ATP luminescence
# [10] = viability loss in pontine glioma line – cell-based, SU-DIPG-XIII, MIPE4.0, CellTiter-Glo, qHTS, dose response (AID 1347061; cut-off not given, nearly all actives have AC50 up to about 37 µM;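 also: cells exposed to compound for 48 hours before readout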); conditions: CellTiter-Glo ATP luminescence
# [11] = viability loss in pontine glioma line – cell-based, JHH-DIPG-1, MIPE4.0, CellTiter-Glo, qHTS, dose response (AID 1347062; cut-off not given, nearly all actives have AC50 up to about 27 µM;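 also: cells exposed to compound for two days before readout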); conditions: JHH-DIPG-1 viability, CellTiter-Glo ATP luminescence
# [12] = viability loss in pontine glioma line – cell-based, SU-DIPG-IV, MIPE4.0, CellTiter-Glo, qHTS, dose response (AID 1347063; cut-off not given, nearly all actives have AC50 up to about 30 µM;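 also: compound exposure lasted 48 hours before the viability readout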); conditions: CellTiter-Glo ATP luminescence
# [13] = viability loss in pontine glioma line – cell-based, SU-DIPG-XIII, MIPE5.0, CellTiter-Glo, qHTS, dose response (AID 1347064; cut-off not given, nearly all actives have AC50 up to about 23 µM;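 also: cells exposed to compound for 48 hours before the viability read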); conditions: CellTiter-Glo ATP luminescence
# [14] = viability loss in pontine glioma line – cell-based, SU-DIPG-XXV, MIPE5.0, CellTiter-Glo, qHTS, dose response (AID 1347065; cut-off not given, nearly all actives have AC50 up to about 26 µM;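 also: cells exposed to compound for 48 hours before ATP readout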); conditions: CellTiter-Glo ATP luminescence
# [15] = growth inhibition of DIPG cells – cell-based, MIPE4.0 library, CellTiter-Glo luminescence, qHTS (AID 1347066; cut-off not given, nearly all actives have AC50 up to about 30 µM;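 also: cells exposed to compound for 48 hours before readout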); conditions: SU-DIPG-VI viability, CellTiter-Glo ATP luminescence
# [16] = growth inhibition of DIPG cells – cell-based, MIPE5.0 library, qHTS (AID 1347068; cut-off not given, nearly all actives have IC50 up to about 30 µM;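 as to IC50: cells exposed to compound for 48 hours before viability readout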); conditions: SU-DIPG-XXV viability
# [17] = chitosan synthesis blockers in C. neoformans – flow cytometry, Cibacron Brilliant Red staining (AID 1347148); conditions: Cryptococcus neoformans chitosan, stronger effect = lower value; at 10 µM unless noted;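 also: compound exposure lasted three days at 37 degrees C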
# [18] = compounds altering viability of human ES cells (AID 493140); conditions: human embryonic stem cell survival screen; stronger effect = higher value;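 also: cells exposed to compounds for four days before counting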
# [19] = JHH-DIPG-1 glioma cell viability, MIPE5.0 library, CellTiter-Glo luminescence, qHTS (AID 1347067; cut-off not given, nearly all actives have AC50 up to about 26 µM;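 also: cells exposed to compound for 48 hours before readout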); conditions: JHH-DIPG-1 glioma viability, CellTiter-Glo ATP luminescence
# [20] = measured here: relative caspase fold change +Dox/-Dox
# [21] = measured here: total cells with miR-34 induction, stronger effect = lower value
# [22] = measured here: total cells without miR-34 induction
smiles,measurement,setting,value
NC(=O)CN1CC(O)CC1=O (configuration not stated),period change,[1],0.03 h (inactive)
same,inhibition,[2],-2% (inactive)
same,fluorescence ratio (interference),[3],1 (inactive)
same,remaining activity,[4],115% (inactive)
same,fold change,[5]; stronger effect = lower value,1.04 (inactive) and 0.877 (inactive)
same,fold change,[5]; [20],1.56 and 1.01
same,cell count,[5]; [21],10800 and 8840
same,cell count,[5]; [22],10500 and 10100
same,outcome,[6],inactive
same,z-score,"[7]; MELAS cybrid survival, CellTiter-Glo 48 h, stronger effect = higher value",-0.221 (inactive)
same,z-score,"[7]; Rieske KO mouse fibroblast survival, CellTiter-Glo 72 h",-0.154
same,z-score,[8],0.605 (inactive)
CCCN(CCC)[C@@H]1CCc2ccc(O)cc2C1,period change,[1],0.12 h (inactive)
same,inhibition,[2],0% (inactive)
same,fluorescence ratio (interference),[3],1.1 (inactive)
same,remaining activity,[4],125% (inactive)
same,fold change,[5]; stronger effect = lower value,0.992 (inactive)
same,fold change,[5]; [20],1.38
same,cell count,[5]; [21],9820
same,cell count,[5]; [22],9900
same,outcome,[6],inactive
same,z-score,[8],-0.195 (inactive)
CCCn1c(C)c(C(=O)c2cccc3ccccc23)c2ccccc21,remaining activity,[4],107% (inactive)
same,fold change,[5]; stronger effect = lower value,0.889 (inactive)
same,fold change,[5]; [20],1.38
same,cell count,[5]; [21],5580
same,cell count,[5]; [22],6280
NC(=O)c1cc(N2CC2)c([N+](=O)[O-])cc1[N+](=O)[O-],period change,[1],-0.165 h (inactive)
same,inhibition,[2],-2% (inactive)
same,fluorescence ratio (interference),[3],1 (inactive)
same,remaining activity,[4],112% (inactive)
same,fold change,[5]; stronger effect = lower value,1.03 (inactive)
same,fold change,[5]; [20],1.9
same,cell count,[5]; [21],4350
same,cell count,[5]; [22],4220
same,outcome,[6],inactive
same,z-score,[8],0.09 (inactive)
C/C=C(/C)C(=O)O[C@H]1C(C)=C2[C@H]([C@@H]1OC(=O)CCCCCCC)[C@@](C)(OC(C)=O)C[C@H](OC(=O)CCC)[C@@]1(O)[C@H]2OC(=O)[C@@]1(C)O,period change,[1],9.62 h (inactive)
same,inhibition,[2],-3% (inactive)
same,fluorescence ratio (interference),[3],1 (inactive)
same,remaining activity,[4],86.6% (inactive)
same,AC50,[9],52.5 nM (active)
same,AC50,[10],590 nM (active)
same,AC50,[11],46.9 nM (active)
same,AC50,[12],7.43 nM (active)
same,AC50,[13],295 nM (active)
same,AC50,[14],23.5 nM (active)
same,AC50,[15],105 nM (active)
same,IC50,[16],1320 nM (active)
same,fold change,[5]; stronger effect = lower value,1.93 (inactive) and 1.56 (inactive)
same,fold change,[5]; [20],0.132 and 0.916
same,cell count,[5]; [21],662 and 522
same,cell count,[5]; [22],343 and 336
same,fold fluorescence,[17],5.31 [at 76.8 µM] (inactive)
same,outcome,[6],inactive
same,z-score,[8],-1.38 (inactive)
C[C@H](N)CN1CCc2ccc(Br)cc21,period change,[1],0.205 h (inactive)
same,inhibition,[2],-3% (inactive)
same,fluorescence ratio (interference),[3],1 (inactive)
same,remaining activity,[4],115% (inactive)
same,fold change,[5]; stronger effect = lower value,1.19 (inactive)
same,fold change,[5]; [20],0.954
same,cell count,[5]; [21],9010
same,cell count,[5]; [22],7600
same,outcome,[6],inactive
same,z-score,[8],-0.65 (inactive)
CCS(=O)(=O)Nc1cccc(C(=C2CCCCC2)c2cnc[nH]2)c1,period change,[1],0.07 h (inactive)
same,inhibition,[2],0% (inactive)
same,fluorescence ratio (interference),[3],1 (inactive)
same,remaining activity,[4],108% (inactive)
same,fold change,[5]; stronger effect = lower value,1.11 (inactive)
same,fold change,[5]; [20],1.94
same,cell count,[5]; [21],8610
same,cell count,[5]; [22],7740
same,outcome,[6],inactive
same,z-score,[8],-0.125 (inactive)
NC(=O)COc1c(F)cc(SCCNS(=O)(=O)c2ccccc2)cc1F,period change,[1],-0.08 h (inactive)
same,inhibition,[2],-2% (inactive)
same,fluorescence ratio (interference),[3],1 (inactive)
same,remaining activity,[4],109% (inactive)
same,fold change,[5]; stronger effect = lower value,0.978 (inactive)
same,fold change,[5]; [20],0.398
same,cell count,[5]; [21],9150
same,cell count,[5]; [22],9360
same,outcome,[6],inactive
same,z-score,[8],0.24 (inactive)
CCCC[N+]1(C)C2CC(OC(=O)[C@H](CO)c3ccccc3)CC1C1OC12 (some centres not stated),period change,[1],-0.065 h (inactive)
same,inhibition,[2],-1% (inactive)
same,fluorescence ratio (interference),[3],1 (inactive)
same,remaining activity,[4],117% (inactive)
same,fold change,[5]; stronger effect = lower value,0.937 (inactive)
same,fold change,[5]; [20],1.39
same,cell count,[5]; [21],9870
same,cell count,[5]; [22],10500
same,outcome,[6],inactive
same,z-score,[8],0.72 (inactive)
NC1CCc2cc(O)c(O)cc2C1 (configuration not stated),period change,[1],0.115 h (inactive)
same,inhibition,[2],-1% (inactive)
same,fluorescence ratio (interference),[3],1 (inactive)
same,remaining activity,[4],106% (inactive)
same,fold change,[5]; stronger effect = lower value,0.979 (inactive) and 0.806 (inactive)
same,fold change,[5]; [20],1.51 and 1.21
same,cell count,[5]; [21],9700 and 3720
same,cell count,[5]; [22],9900 and 4610
same,outcome,[6],inactive
same,z-score,[8],-0.895 (inactive)
CN1CC[C@@]2(C)c3cc(O)ccc3N(C)C12 (some centres not stated),period change,[1],-0.055 h (inactive)
same,survival,[18],4.58 (inactive)
same,inhibition,[2],1% (inactive)
same,fluorescence ratio (interference),[3],1 (inactive)
same,remaining activity,[4],92.9% (inactive)
same,fold change,[5]; stronger effect = lower value,1.09 (inactive)
same,fold change,[5]; [20],1.19
same,cell count,[5]; [21],8970
same,cell count,[5]; [22],8270
same,outcome,[6],inactive
same,z-score,[8],-1.04 (inactive)
CCCN(CCC)[C@H]1CCc2c(F)ccc(O)c2C1,period change,[1],-0.075 h (inactive)
same,inhibition,[2],-4% (inactive)
same,fluorescence ratio (interference),[3],1 (inactive)
same,remaining activity,[4],115% (inactive)
same,fold change,[5]; stronger effect = lower value,1.05 (inactive)
same,fold change,[5]; [20],1.11
same,cell count,[5]; [21],10100
same,cell count,[5]; [22],9610
same,outcome,[6],inactive
same,z-score,[8],-0.33 (inactive)
NC(=O)CI,period change,[1],-0.03 h (inactive)
same,inhibition,[2],-1% (inactive)
same,fluorescence ratio (interference),[3],1.1 (inactive)
same,remaining activity,[4],124% (inactive)
same,fold change,[5]; stronger effect = lower value,1.11 (inactive)
same,fold change,[5]; [20],1.73
same,cell count,[5]; [21],3640
same,cell count,[5]; [22],3270
same,outcome,[6],inactive
same,z-score,[8],-1 (inactive)
CC(=O)c1c(O)c(C)c(O)c(Cc2c(O)c3c(c(C(=O)/C=C/c4ccccc4)c2O)OC(C)(C)C=C3)c1O,period change,[1],0.065 h (inactive)
same,survival,[18],142 (inactive)
same,inhibition,[2],-3% (inactive)
same,fluorescence ratio (interference),[3],0.9 (inactive)
same,remaining activity,[4],100% (inactive)
same,AC50,[14],20900 nM (active)
same,AC50,[19],23500 nM (active)
same,outcome,[16],inactive
same,fold change,[5]; stronger effect = lower value,0.991 (inactive) and 1.02 (inactive)
same,fold change,[5]; [20],1.01 and 0.826
same,cell count,[5]; [21],1480 and 1570
same,cell count,[5]; [22],1490 and 1540
same,fold fluorescence,[17],4.65 [at 96.8 µM] (inactive)
same,outcome,[6],active
same,z-score,[8],-1.27 (inactive)
